Measured values: the supplement of paper PMC12494721
Counter-ions that a name gives are not always drawn.

system: Klebsiella aerogenes DSM 30053; assay: fold change of Putrescine concentration vs plate DMSO controls (fold change (ratio)); higher = more amine produced, active = hit call of the paper (significant change in both replicates, either direction); conditions: incubation time: 27 h, anaerobic, 37 °C
Procedure, shortened: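 Amines were quantified by LC–triple-quadrupole MS in dynamic MRM mode against external calibration curves, with drift correction within each batch. The samples were whole anaerobic mGAM cultures of four gut bacterial strains, grown for 27 h at 37 °C in 80 µL wells and extracted with cold acetonitrile/methanol with 0.1% formic acid, then centrifuged. Values are reported as fold change over DMSO controls on the same plate. The mean of 2 biological replicates is given.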

Fold change of Putrescine concentration, inactive:
CCn1cc(C(=O)O)c(=O)c2ccc(C)nc21 [Nalidixic acid sodium salt] (20 µM) 1.05
COc1cc(C(=O)NS(=O)(=O)c2ccccc2C)ccc1Cc1cn(C)c2ccc(NC(=O)OC3CCCC3)cc12 [Zafirlukast] (20 µM) 1.02
NCCc1ccc(O)c(O)c1 [Dopamine hydrochloride] (20 µM) 0.996
Cc1c(-c2ccccc2)oc2c(C(=O)OCCN3CCCCC3)cccc2c1=O [Flavoxate hydrochloride] (20 µM) 1
Oc1c(I)cc(Cl)c2cccnc12 [Clioquinol] (20 µM) 1.01
CN(C)C(=N)NC(=N)N [Metformin hydrochloride] (20 µM) 0.96
N=C(N=C(N)N)N1CCOCC1 [Moroxidine hydrochloride] (20 µM) 1.06
CCOCC(O)COc1ccc(NC(=O)CC[S+](C)C)cc1 (stereo not drawn) [Suplatast Tosylate] (20 µM) 1.02
C#CCN(C)CCCOc1ccc(Cl)cc1Cl [Clorgyline hydrochloride] (20 µM) 0.984
CC1(C)[C@H](C(=O)O)N2C(=O)C[C@H]2S1(=O)=O [Sulbactam] (20 µM) 0.983
CC(C)(C)C(=O)C(Oc1ccc(Cl)cc1)n1ccnc1 (stereo not drawn) [Climbazole] (20 µM) 1.02
CC1(C)O[C@@H]2[C@@H](CO[C@@]3(COS(N)(=O)=O)OC(C)(C)O[C@@H]23)O1 [Topiramate] (20 µM) 0.98
CN1CCC(OC(c2ccccc2)c2ccccc2)CC1 [Diphenylpyraline hydrochloride] (20 µM) 0.995
O=c1[nH]c(=O)n([C@H]2C[C@H](O)[C@@H](CO)O2)cc1/C=C/Br [Brivudine] (20 µM) 1
COC(=O)C1=C(C)NC(C)=C(C(=O)OCC(C)C)C1c1ccccc1[N+](=O)[O-] (stereo not drawn) [Nisoldipine] (20 µM) 1
CCOC(=O)C(C)(C)Oc1ccc(Cl)cc1 [Clofibrate] (20 µM) 1.03
CC(C)[C@H]1CC[C@H](C(=O)N[C@H](Cc2ccccc2)C(=O)O)CC1 [Nateglinide] (20 µM) 1
O=C1OC(c2ccc(O)cc2)(c2ccc(O)cc2)c2ccccc21 [Phenolphthalein] (20 µM) 0.977
COc1cc2c(cc1OC)C(=O)C(CC1CCN(Cc3ccccc3)CC1)C2 (stereo not drawn) [Donepezil hydrochloride] (20 µM) 2.04
CC1=C(CC(=O)O)c2cc(F)ccc2/C1=C\c1ccc([S+](C)[O-])cc1 (stereo not drawn) [Sulindac] (20 µM) 0.951
Cc1cn([C@H]2C=C[C@@H](CO)O2)c(=O)[nH]c1=O [Stavudine] (20 µM) 1.04
C[C@]12CCC(=O)C=C1CC[C@@H]1[C@@H]2C(=O)C[C@@]2(C)[C@H]1CC[C@]2(O)C(=O)CO [Cortisone] (20 µM) 1
C/C(O)=C(\C#N)C(=O)Nc1ccc(C(F)(F)F)cc1 [Teriflunomide] (20 µM) 1.02
C[N+](C)(C)CCCCCC[N+](C)(C)C [Hexamethonium dibromide dihydrate] (20 µM) 0.982
COC(=O)CCc1ccc(OCC(O)CNC(C)C)cc1 (stereo not drawn) [Esmolol hydrochloride] (20 µM) 0.988
O=C(O)Cc1ccccc1Oc1ccc(Cl)cc1Cl [Fenclofenac] (20 µM) 1.01

Fold change of Putrescine concentration, active:
CCN1CCN(c2cc3c(cc2F)c(=O)c(C(=O)O)cn3C2CC2)CC1 [Enrofloxacin] (20 µM) 0.619
C=C1c2c(Cl)ccc(O)c2C(O)=C2C(=O)[C@]3(O)C(O)=C(C(N)=O)C(=O)[C@@H](N(C)C)[C@@H]3[C@@H](O)[C@H]12.O=C(O)c1cc(S(=O)(=O)O)ccc1O [Meclocycline sulfosalicylate] (20 µM) 0.444
